Only some compounds are listed: those with a hit (about 18% of all), similar ones and a draw of the others.
VDR inhibitor: Inhibitors of the vitamin D receptor (VDR): qHTS | Potency, µM, without a hit: max response, negative = inhibition, most hits filed as inhibitors | 400,000 compounds, 0.93% hits | AID 504847, 2011 | VDR-SRC2-3 peptide fluorescence polarization, 2 h | Vitamin D3 receptor (Homo sapiens), P11473
Target sequence (P11473 whole entry, looked up): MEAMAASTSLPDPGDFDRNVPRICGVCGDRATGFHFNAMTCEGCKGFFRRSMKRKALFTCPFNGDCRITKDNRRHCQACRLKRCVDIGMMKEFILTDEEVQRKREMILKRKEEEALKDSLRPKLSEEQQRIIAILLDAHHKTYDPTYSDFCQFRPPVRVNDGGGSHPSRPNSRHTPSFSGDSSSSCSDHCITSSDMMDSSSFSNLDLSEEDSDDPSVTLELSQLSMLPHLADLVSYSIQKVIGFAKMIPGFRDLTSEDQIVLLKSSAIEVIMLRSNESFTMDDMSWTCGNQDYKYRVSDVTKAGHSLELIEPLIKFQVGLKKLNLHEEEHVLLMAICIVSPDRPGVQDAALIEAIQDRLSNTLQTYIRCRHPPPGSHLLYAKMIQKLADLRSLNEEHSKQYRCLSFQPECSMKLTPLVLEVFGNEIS
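Measured by FP: displacement of SRC2-3 coactivator peptide from VDR by library compounds, following a two-hour ambient incubation.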
TDP1 inh: qHTS Assay for Inhibitors of Tyrosyl-DNA Phosphodiesterase (TDP1); Tyrosyl-DNA phosphodiesterase 1 (Homo sapiens), Q9NUW8; recombinant TDP1, AlphaScreen DNA substrate cleavage; Potency, µM (highest dose often 130 µM), for the others: at the top dose activity change, negative = inhibition, usual class: inhibitors; 350,000 compounds, 0.28% hits; AID 485290, 2010; also: nearly all actives have a fitted effect of over 40% in size
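Signal: AlphaScreen proximity between streptavidin donor and anti-FITC acceptor beads on intact substrate. Reaction: Tdp1 1 nM, substrate 15 nM final, 5 min RT after 15 min compound preincubation.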
DT40 TDP1 no CPT: qHTS for Inhibitors of human tyrosyl-DNA phosphodiesterase 1 (TDP1): qHTS in cells in absence of CPT | Potency, µM (titrated, usually from 46.2 µM), without a hit: top-dose activity change, negative = growth inhibition, actives largely listed as inhibitors | DT40 Tdp1-/- hTDP1 cells, no CPT, ATP luminescence, 48 h | AID 686978, 2013 | 420,000 compounds, 15% hits; also: nearly all actives have a fitted effect of over 55% in size
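Luminescent ATP content (CellTiter-Glo) served as the growth readout. Knockout chicken DT40 cells expressing human TDP1 were exposed to compounds without camptothecin for a minimum 48 hr at 37 °C.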
PLK1 PBD inh: qHTS for Inhibitors of PLK1-PDB (polo-like kinase 1 - polo-box domain): Primary Screen; Plk1 PBD binding of FITC phosphopeptide, fluorescence polarization; Potency, µM, without a hit: max response, negative = inhibition, usual class: inhibitors; 360,000 compounds, 2.8% hits; AID 720504, 2013; also: series mostly up to about 57 µM; nearly all actives have a fitted effect of over 65% in size
TDP1 cell CPT: qHTS for Inhibitors of human tyrosyl-DNA phosphodiesterase 1 (TDP1): qHTS in cells in presence of CPT; chicken DT40 Tdp1-/-;hTDP1 cells + 20 nM CPT, ATP luminescence, 48 h; 420,000 compounds, 12% hits; Potency, µM (top dose mostly 46.2 µM), without a hit: at the highest dose activity change, negative = growth inhibition, most hits filed as inhibitors; also: nearly all actives have a fitted effect of over 55% in size
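Chicken DT40 Tdp1-/- cells stably complemented with human TDP1 were seeded at 400 cells/well in medium containing 20 nM camptothecin, exposed to pin-transferred compounds, and grown at 37 °C for at least 48 hr. Viability was read as ATP luminescence.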
GCN5L2 inh: qHTS Assay for Inhibitors of GCN5L2. Histone acetyltransferase KAT2A (Homo sapiens), Q92830. GCN5L2 HAT assay, ThioGlo1 CoA-SH fluorescence. Potency, µM (titrated, usually from 58.9 µM), without a hit: at the top dose activity change, negative = inhibition, most hits filed as inhibitors. 390,000 compounds, 0.21% hits. AID 504327, 2011
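Titration-based screen in which CoA formation is detected via maleimide probe ThioGlo1 (50uM) turning fluorescent on thiol reaction; substrates H3(1-25) 75uM and acetyl-CoA 70uM, GCN5L2 20nM, 20 min incubation at room temperature.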
Starred values were filed as active, the others as inactive; ? = inconclusive; . = no result shown; [ ] = dose if it differs, or a comment. Calls follow the shape of the dose curve; as a rule, active = well fitted curve in the direction sought with a large enough effect; inconclusive = small, poorly fitted or top-dose-only effect, or another doubt; inactive = no such curve, though single readings can be large; an effect the other way counts as inactive or inconclusive. % is scaled to controls: 0 for no effect and ±100 for the full control effect; potency is read from the fitted curve at half-maximal effect.

SMILES	VDR inhibitor	TDP1 inh	DT40 TDP1 no CPT	PLK1 PBD inh	TDP1 cell CPT	GCN5L2 inh
O=C(NCc1ccc(F)cc1)N1[C@H]2CC[C@@H]1C=C(c1ccc(F)cc1OCc1ccccc1)C2	.	.	7.3µM*	-12%	?	.
Cn1ncc2c(NCc3ccccc3Cl)nc(NCCO)nc21	9%	6%	?	.	?	16%
COCc1cc(=O)n2[nH]cc(-c3ccsc3)c2n1	-8%	.	?	1%	-4%	-7%
O=C1Nc2ccc(Br)cc2C1=C1CCCCC1	-8%	.	23µM*	-26%	?	-8%
NC(=S)N=Nc1c(O)cc(O)c2[nH]c(=O)ccc12	?	.	-14%	7.5µM*	-1%	.
CCOc1cc(/C=C(/NC(C)=O)C(=O)O)cc(Cl)c1OCc1cccc(Br)c1	6%	3%	-2%	?	5%	-5%
COC(=O)c1ccccc1S(=O)(=O)N1CCc2nc(-c3ccc(OC)cc3C)c3c(c2C1)CO[C@@H](c1ccccc1)C3	.	3%[12.3 µM]	.	.	.	.
CN(C)c1nc(SCC(=O)Nc2ccc(Cl)c(Cl)c2)nc(N2CCOCC2)n1	-17%	?	23µM*	5%	-75%	-10%
COc1nn(CC(=O)N2N=C(C)CC2(O)C(F)(F)F)cc1[N+](=O)[O-] (centres undefined)	-2%	-1%	-4%	-2%	-20%	-1%
COc1cc(CN(C(=O)COc2ccc(Cl)c(C)c2)c2ccccn2)cc(OC)c1OC	2%	1%	10µM*	.	12µM*	-9%
O=C1CCc2cc(Cl)c(S(=O)(=O)Nc3ccc(Cl)c(Cl)c3)cc2N1	.	1%	.	.	.	.
O=C(Cc1nnc(NC(=O)Nc2ccccc2)s1)Nc1ccccc1	-9%	1%	-1%	4%	-1%	-8%
Cc1cc(C)nc(Sc2nc(Nc3ccccc3)nc(Sc3nc(C)cc(C)n3)n2)n1	-2%	0%	29µM*	?	-25%	-28%
COc1cc(OC)c(OC)cc1CN1CCC(n2cc(C(=O)N3CCCCC3)nn2)CC1	.	.	-8%	.	8%[9.04 µM]	.
COc1ccccc1CNC(=O)c1cc2sccc2n1C	2%	4%	-29%	-8%	-24%	-4%
CCOC(=O)N1CCC(N(C(=O)Nc2cccc(OC)c2)C(C)CC)CC1 (centres undefined)	8%	-3%	10µM*	-9%	21µM*	-21%
CCc1ccccc1NC(=O)CSc1nc2ccccc2nc1N1CCOCC1	10%	.	?	-16%	0%	-22%
COc1ccc(C(=O)Cn2c(C(C)=O)nc3ccccc32)cc1	-4%	.	7.3µM*	2%	15µM*	.
CCOc1ccc(-c2nnc(SCC(=O)c3ccc(F)cc3)n2-c2ccccc2)cc1	-15%	8%	?	.	13µM*	-8%
Cc1ccc(NC(=O)C(=Cc2ccc(C(=O)O)cc2)C(=O)Nc2ccc(C)cc2C)c(C)c1	25µM*	3%	2.9µM*	-7%	5.2µM*	-8%
COc1ccc(NC(=O)c2cc(C3CC3)nc3c2c(C)nn3-c2ccccc2)c(OC)c1	5%	-5%	?	.	-20%	-11%
CCOc1ccc(NC(=O)c2cnc(N3CCCCC3)c3ccccc23)cc1	10%	-4%	13µM*	.	21µM*	-3%
CCOC(=O)CCN1C(=O)[C@H]2[C@H]3[C@H](O)[C@H](O)C/C(=N/OCC(C)C)[C@@H]3CC[C@@H]2C1=O	.	7%[21 µM]	.	.	.	.
Cc1ccc(NC(=O)CSCc2cnn(-c3ccccc3)c2-n2cccc2)c(C)c1	2%	4%	16µM*	.	?	-12%
Cc1c(C(=O)N(C)Cc2ccc(F)cc2)sc(=O)n1Cc1ccc(Cl)c(Cl)c1	.	.	23µM*	-3%	?	.
Cc1ccc2c(c1)C(=O)OC(C(=O)Nc1ccc(C(=O)O)cc1)C2 (centres undefined)	1%	0%	.	.	.	-3%

Source: PubChem BioAssay (National Center for Advancing Translational Sciences (NCATS))
